Most compounds without a hit are left out; they make up all but 2.4% or so of the library.
miR122 inh: miR-122 Renilla sensor signal increase in Huh7, primary screen, miR-122 inhibitor project, cell-based, single point, plate reader. Huh7 miR-122 Renilla luciferase sensor, 48 h; neutral wells = 0, positive control = 100. activation (reporter increase), % at 12.5 µM. 340,000 tested, 0.3% active;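 active means mean replicate activation score at least 90 and every replicate individually at or above 90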;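 further: higher luciferase means less miR-122 activity so hits act as miR-122 inhibitors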
NSD2 inh: NSD2 histone methyltransferase inhibitors, primary screen, biochemical, AlphaScreen, single concentration, set 2 | NSD2 peptide methylation, 120 min | inhibition, % at 12.5 µM | 310,000 tested, 0.54% active
Target sequence (O96028 whole entry, looked up): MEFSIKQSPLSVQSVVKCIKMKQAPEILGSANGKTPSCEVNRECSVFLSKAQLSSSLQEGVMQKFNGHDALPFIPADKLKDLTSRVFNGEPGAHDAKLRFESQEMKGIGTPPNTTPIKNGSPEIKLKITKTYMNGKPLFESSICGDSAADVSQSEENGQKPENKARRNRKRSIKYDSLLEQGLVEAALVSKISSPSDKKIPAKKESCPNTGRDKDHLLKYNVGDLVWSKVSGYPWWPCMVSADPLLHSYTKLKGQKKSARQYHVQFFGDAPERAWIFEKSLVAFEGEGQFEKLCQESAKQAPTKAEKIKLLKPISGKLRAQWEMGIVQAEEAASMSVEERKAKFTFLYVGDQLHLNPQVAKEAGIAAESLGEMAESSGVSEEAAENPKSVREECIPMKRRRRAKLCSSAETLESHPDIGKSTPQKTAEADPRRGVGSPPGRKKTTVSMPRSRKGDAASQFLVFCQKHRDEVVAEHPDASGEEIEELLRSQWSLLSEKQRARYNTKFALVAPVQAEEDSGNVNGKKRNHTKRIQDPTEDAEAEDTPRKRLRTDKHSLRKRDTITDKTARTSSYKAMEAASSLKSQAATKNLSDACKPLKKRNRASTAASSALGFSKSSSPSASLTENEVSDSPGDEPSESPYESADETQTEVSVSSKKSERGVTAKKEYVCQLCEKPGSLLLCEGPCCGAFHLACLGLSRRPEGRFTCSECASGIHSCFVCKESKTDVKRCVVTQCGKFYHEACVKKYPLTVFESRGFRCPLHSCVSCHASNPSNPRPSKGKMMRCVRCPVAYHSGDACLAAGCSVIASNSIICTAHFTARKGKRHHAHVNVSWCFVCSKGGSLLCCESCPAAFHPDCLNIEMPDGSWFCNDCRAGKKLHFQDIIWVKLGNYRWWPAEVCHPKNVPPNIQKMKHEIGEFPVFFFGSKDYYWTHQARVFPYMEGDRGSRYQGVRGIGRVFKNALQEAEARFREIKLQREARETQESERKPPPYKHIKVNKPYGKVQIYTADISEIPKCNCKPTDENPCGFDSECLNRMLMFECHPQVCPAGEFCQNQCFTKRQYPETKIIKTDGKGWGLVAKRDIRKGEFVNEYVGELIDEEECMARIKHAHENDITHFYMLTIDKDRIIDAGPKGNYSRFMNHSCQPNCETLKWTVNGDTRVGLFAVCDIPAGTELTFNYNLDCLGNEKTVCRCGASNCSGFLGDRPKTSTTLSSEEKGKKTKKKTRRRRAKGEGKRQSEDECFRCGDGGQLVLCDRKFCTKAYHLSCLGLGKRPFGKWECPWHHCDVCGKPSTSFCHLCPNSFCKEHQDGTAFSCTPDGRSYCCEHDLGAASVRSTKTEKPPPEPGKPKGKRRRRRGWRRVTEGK
DYRK1A inh: rat Dyrk1A kinase inhibitors, primary screen, biochemical, single point, plate reader | Dual specificity tyrosine-phosphorylation-regulated kinase 1A (Rattus norvegicus), Q63470 | ADP-Glo luminescence, NFATc1 peptide | 310,000 tested, 0.43% active | inhibition, % at 12.5 µM | AID 504441, 2011;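 further: plate controls were vehicle with enzyme for no effect and no enzyme for full effect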
Wnt act: Wnt/beta-catenin pathway activators, primary screen, cell-based, plate reader, single point. Wnt/beta-catenin reporter cell assay, activator. activation, % at 9.35 µM. 300,000 tested, 1.2% active. AID 743398, 2014; in the data active means activation above about 30%, passing the limit was not always enough;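 further: 0% = neutral control wells and 100% = positive control wells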
MITF act: activators of MITF-driven TRPM1 promoter reporter, primary screen, cell-based, SK-MEL-5, luciferase, single point; SK-MEL-5 TRPM1-promoter luciferase, 24 h; % of positive control, neutral wells = 0; activation, % at 12.5 µM; 300,000 tested, 0.75% active; AID 588334, 2011;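 active means mean activation of at least 80% with every replicate also reaching 80%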;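 further: 0% = neutral control wells and 100% = parthenolide positive control wells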
GSIS activator: GLuc luminescence reporter in INS-1E cells, primary screen for activators of glucose-dependent secretion of insulin | INS-1E GLuc reporter insulin secretion, 2-3 h | activation, % at 16.6 µM | 370,000 tested, 0.61% active;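 active means lowest replicate activation of at least 40%, so every replicate reaches that level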;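 further: 0% = median of neutral control wells and 100% = median of IBMX positive control wells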
* = called active by the depositor; · = no result shown; + = active, no number; [ ] = dose if it differs, or a comment. Unless noted, no stated cut-off is given here; in the data, active means inhibition above about 50%; inactive means the rest.

SMILES	miR122 inh	NSD2 inh	DYRK1A inh	Wnt act	MITF act	GSIS activator
COc1ccc(CCNC(=O)C(=O)c2c(C)n(C)c3ccccc23)cc1OC	-1.3	0.3	2.8	-1.5	-2.3	46.0*
C[C@@H]1CN([C@H](C)CO)C(=O)c2cccc(NC(=O)c3nc4ccccc4s3)c2O[C@H]1CN(C)CC1CC1	7.1[16.7 µM]	·	·	·	·	-24.9
Cc1cc(C)nc(NC(=O)Nc2ccc3c(c2)OCO3)c1	6.7	0.7	-3.3	-5.6	47.1	1.5
CCCCCCC(=O)N(O)C1CC(=O)N(c2ccc(Cl)cc2)C1=O (centres undefined)	-10.7	0.0	11.2	51.8*	·	-23.2
CC1=C(C(=O)OC(C)C)C(c2ccc(N(C)C)cc2)C2=C(CC(C)(C)CC2=O)N1 (centres undefined)	150.2*	8.4	-3.4	-3.8	-1.0	-17.3
O=c1c2cc(F)ccc2sn1-c1ccccc1Cl	0.6	·	·	1.9	·	201.6*
O=C(c1cc(-c2ccc(F)cc2)on1)N1CCCCCC1	-5.2	-0.6	4.2	-4.3	138.1*	10.8
COc1ccc(-c2cc(C(=O)NC3CCCC3)no2)cc1	-1.6	20.2	1.9	18.5	67.0	13.2
COc1ccc(S(=O)(=O)Nc2ccc3c(c2)CC(=O)N([C@H](C)CO)C[C@@H](C)[C@@H](CN(C)S(=O)(=O)c2ccc(Cl)cc2)O3)cc1	-0.6[16.7 µM]	·	·	·	·	3.5
Cc1ccccc1NC(=O)Cn1nnc(C(=O)NCc2ccco2)c1N	36.2	1.5	-4.1	-8.5	-13.9	4.9
Cc1ccc(NS(=O)(=O)c2cccc3nsnc23)cc1	·	1.9	-6.7	2.2	-9.2	-42.2
O=[N+]([O-])c1ccc(N2CCCC2)cc1N1CCCC1	-0.1	53.4*	13.9	-1.0	-1.4	19.0
Cc1ccc(OCc2cc(C(=O)N3CCN(C)C[C@@H]3c3ccccc3)no2)cc1C	-6.9	-0.6	·	-0.5	113.0*	-13.5
O=C1CN(Cc2ccccc2)C[C@H]2[C@H](c3ccc(-c4ccccc4F)cc3)[C@H](CO)N12	·	·	·	·	·	-7.9
Cc1noc(C)c1NC(=O)N(C)C[C@@H]1Oc2ccc(NS(=O)(=O)c3c(C)noc3C)cc2CC(=O)N([C@H](C)CO)C[C@H]1C	6.7[16.7 µM]	·	·	·	·	14.0
CCS(=O)(=O)c1ccc2oc(Nc3ccccc3Br)nc2c1	0.9	0.1	0.8	36.3*	100.0*	-11.5
COc1ccc(NC(=O)Nc2ccc3c(c2)C(=O)N([C@H](C)CO)C[C@@H](C)[C@H](CN(C)S(=O)(=O)c2ccc(OC)cc2)O3)cc1	18.3[16.7 µM]	·	·	·	·	-12.7
CCNc1nc(NCC)nc(Nn2cnnc2)n1	1.0	1.3	-2.0	-0.8	-10.1	56.3*
COc1ccccc1OCCSc1nc2ccccc2c(=O)[nH]1	-0.9	-2.3	-5.5	43.9*	51.5	-4.1
Cc1c(C(=O)C(=O)NCCC2=CCCCC2)c2ccccc2n1C	·	-0.6	1.9	-1.6	-3.2	·
O=S(=O)(Nc1cccc2ncccc12)c1cccs1	234.4*	·	7.2	·	·	·
C/C=C/c1ccc2c(c1)O[C@H](CN(C)S(=O)(=O)c1ccccc1)[C@H](C)CN([C@@H](C)CO)S2(=O)=O	267.8*[16.7 µM]	·	·	·	·	-22.6
CC1/C(=C\c2ccc(Cl)cc2)C(=O)C2CC1C2(C)C (centres undefined)	-3.4	5.1	-4.7	-0.1	-2.0	·
COCC(=O)Nc1nnc(-c2ccc(C(C)(C)C)cc2)s1	-4.6	0.4	7.3	0.9	90.6*	-35.2
C[C@H](CO)N1C[C@H](C)[C@@H](CN(C)Cc2ccccc2F)Oc2cc(C3=CCCC3)ccc2S1(=O)=O	40.3[16.7 µM]	·	·	·	·	-11.9
SMILES	miR122 inh	NSD2 inh	DYRK1A inh	Wnt act	MITF act	GSIS activator
COc1ccc(NC(=O)/C=C/c2ccc(F)cc2)cn1	·	-2.9	1.5	18.7	39.3	6.1
COc1ccccc1-c1cnc2c(c1)C(=O)N([C@@H](C)CO)C[C@H](C)[C@H](CN(C)C(=O)c1ccccc1)O2	-3.3[16.7 µM]	·	·	·	·	2.1
COc1cc(NS(=O)(=O)c2ccc(-n3cccn3)cc2)cc(OC)c1	95.2*	-1.9	·	·	·	·
COc1c(-c2ccc(O)c(O)c2)oc2cc(O)cc(O)c2c1=O	-15.3	·	85.2*	3.6	12.0	69.8*
CCCCn1c(=O)n(C)c(=O)c2c3c(sc21)COC(C)(C)C3	-3.0	4.1	-3.2	-1.4	-3.4	44.9*
Clc1ccc(-c2nnc(-c3ccco3)o2)cc1	-8.2	·	-3.2	38.5*	58.9	·
C[C@H](CO)N1C[C@H](C)[C@@H](CN(C)Cc2cccnc2)Oc2cc(C#CC3CCCC3)ccc2S1(=O)=O	63.6[16.7 µM]	·	·	·	·	-15.6
CC(C)c1c(C(=O)N/N=C/c2cccc3ccccc23)nnn1-c1nonc1N	5.3	6.4	-1.5	-1.5	-16.1	74.8*
CCCCCCCCCCOC(=O)Cn1c(COc2ccccc2OC)[n+](C)c2ccccc21	·	4.2	0.2	-7.8	·	178.7*
O=C(Nc1nccs1)c1sc2cc(Cl)ccc2c1Cl	1.9	0.7	15.1	75.9*	·	·
COCC#Cc1ccc2c(c1)O[C@H](CN(C)C(=O)C1CC1)[C@@H](C)CN([C@@H](C)CO)S2(=O)=O	6.5[16.7 µM]	·	·	·	·	2.5
CCOc1cc(C)c(C(C)C)cc1S(=O)(=O)NCc1ccccn1	104.5*	-1.8	3.6	·	0.6	·
CCOc1ccc(S(=O)(=O)N2CCN(C(=O)CN3C(=O)NC(C)(C)C3=O)CC2)cc1	·	-1.6	3.8	46.9*	8.4	21.1
CO[C@@H](CN(C)C(=O)c1ccccc1F)[C@@H](C)CN([C@H](C)CO)S(=O)(=O)c1ccc(C)cc1	·	·	·	·	·	-0.5
CCOC(=O)CC(=O)Nc1ccc(C(=O)OCC)cc1	-1.4	0.5	-4.3	·	13.0	·
Cn1cnc(S(=O)(=O)N[C@H]2CC[C@@H](CC(=O)NCC3CCCCC3)O[C@@H]2CO)c1	·	·	·	·	·	5.0
OCCC1CN(Cc2nc(-c3ccccc3)cs2)CCN1C1CCCC1 (centres undefined)	1.1	0.7	2.1	33.8*	6.7	-6.3

Assay outcomes from PubChem.
